Drawing on PubChem BioAssay (NCATS), this text covers activation for 40 molecules.

Results filed as inconclusive are left out. Values without a mark were called inactive. Calls come from the whole dose curve; as a rule, active = well fitted activation curve with a large enough effect; inconclusive = small, poorly fitted or top-dose-only effect; inactive = no such curve, though single readings can be large or run the other way.

Chain of Cellular tumor antigen p53 (Homo sapiens) (P04637 whole entry, looked up): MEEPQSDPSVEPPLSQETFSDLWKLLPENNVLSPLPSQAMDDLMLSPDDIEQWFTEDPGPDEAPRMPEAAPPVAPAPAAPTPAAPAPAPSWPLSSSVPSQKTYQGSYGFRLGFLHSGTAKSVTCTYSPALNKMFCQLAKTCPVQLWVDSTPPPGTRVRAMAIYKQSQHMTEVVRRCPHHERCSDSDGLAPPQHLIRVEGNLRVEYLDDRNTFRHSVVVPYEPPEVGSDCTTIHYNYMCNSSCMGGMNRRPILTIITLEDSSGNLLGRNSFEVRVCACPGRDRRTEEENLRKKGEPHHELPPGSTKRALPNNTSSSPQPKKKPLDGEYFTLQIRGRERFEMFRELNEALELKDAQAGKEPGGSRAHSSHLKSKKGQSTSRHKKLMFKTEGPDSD

The assay deals with Cellular tumor antigen p53 (Homo sapiens) (UniProt P04637). Put plainly: Primary qHTS for small molecule compounds that upregulate eGFP-tagged delta133p53alpha (in N-terminal) cells. (AID 2060322).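 Note: series mostly up to about 56 µM; 0% = DMSO vehicle and 100% = reference activator; nearly all actives have a fitted effect of over 75% in size.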 Particulars: NCI-H358 eGFP-delta133p53alpha fluorescence, 24 h; activation: active compounds read high. The procedure, abridged:
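NCI-H358 cells pre-induced 24 h with 10 ng/ml doxycycline for eGFP-delta133p53alpha, plated dox-free and exposed 24 h at 37C to titrated compounds. Fixed, Hoechst-stained; gated GFP peak intensity by laser scanning cytometry, normalized to DMSO (0%) and 57.5 uM 5-azacytidine (100%).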
`O=C(Nc1ccc(C(F)(F)F)cn1)N1CCN(c2ncccc2C(F)(F)F)CC1`: the activation is -3.34%.

For the molecule `CCNC(=O)c1noc(-c2cc(Cl)c(O)cc2O)c1-c1ccc(OC)cc1`, the activation was -6.68%.

As to `CC[C@H]1CN(c2nc(N)c(C(N)=O)nc2Cl)CCN1C1CCN(Cc2ccc(Cl)cc2)CC1`, the activation is 3.34%.

For `CNS(=O)(=O)CC1CCC(N(C)c2ncnc3[nH]ccc23)CC1` (stereo not given), the activation was -0.477%.

In the case of `CNc1cc(OC)c(C(=O)N[C@@H]2CCN(Cc3ccccc3)[C@@H]2C)cc1Cl`, the activation is 12.4%.

Take `O=C(O)c1cccc(S(=O)(=O)N2CCc3ccccc3C2)c1`: the activation is -7.64%.

Take `Cc1[nH]c2ccccc2c1CCNC(=O)c1cccs1`: the activation was -18.1%.

`CC1(C)CC=C(C#Cc2ccccc2)c2cc(/C=C/c3ccc(C(=O)O)cc3)ccc21`: the activation is -5.73%.

For the molecule `Cc1cc(NC(=O)NCCN2CCC(O)(Cc3ccccc3)CC2)c2ccccc2n1`, the activation is 3.34%.

As for `COc1cc(N)c(Cl)cc1C(=O)NC[C@@H]1CCN2CCC[C@@H]12`, the activation was -3.34%.

For the molecule `N[C@@H](CC(=O)Nc1ccc(Oc2cc(F)c(F)cc2Br)cc1)C(=O)O`, the activation was -8.11%.

For `CN1CCC(c2c[nH]c3ccc(NC(=O)c4ccc(F)cc4)cc23)CC1`, the activation was -11%.

In the case of `COc1cccc(OC)c1-c1nc(C(=O)N[C@@H](CC(C)C)C(=O)O)cn1-c1ccnc2cc(Cl)ccc12`, the activation was -8.59%.

Consider `Cc1c(C(=O)NCc2cccnc2)nn(-c2ccc(Cl)cc2Cl)c1-c1ccc(Cl)cc1`, for which the activation is 21%.

For `C[C@@H](O[C@H]1OCCN(Cc2nn(P(=O)(O)O)c(=O)[nH]2)[C@H]1c1ccc(F)cc1)c1cc(C(F)(F)F)cc(C(F)(F)F)c1`, the activation was 10%.

Regarding `CCCCc1c(-c2ccc(OC)cc2)[nH]c2nccnc12`, the activation is 5.25%.

Take `CC[N+]1(C/C2=C/CCCCCC2)CCC(NC(=O)C2c3cc(Cl)ccc3Oc3ccc(Cl)cc32)CC1` (stereo not given): the activation is 28.6%.

For `Cc1ccnn1-c1ccc(C(=O)N2CCN(S(=O)(=O)c3ccc(Cl)c(C(F)(F)F)c3)CC2)cc1`, the activation was -9.07%.

As for `O=C(N[C@H](Cc1cscn1)C(=O)N[C@@H](CC1CCCCC1)[C@@H](O)[C@@H](O)C1CC1)c1nc2ccccc2[nH]1`, the activation is 5.25%.

Take `CCOc1ccc(NC(=S)N2CCC(C(O)(c3ccccc3)c3ccccc3)CC2)cc1`: the activation is -0.955%.

As for `CN(C)CC(c1ccc(O)cc1)C1(O)CCCCC1` (stereo not given), the activation is -9.55%.

Take `O=[N+]([O-])c1cn2c(n1)OC[C@@H](OCc1ccc(-c3ccc(OC(F)(F)F)cc3)nc1)C2`: the activation was -3.34%.

In the case of `COc1ccc([C@H]2CNC(=O)C2)cc1OC1CCCC1`, the activation is -26.3%.

`c1ccc(-c2ncc(CN3CCN(c4ncccn4)CC3)[nH]2)cc1`: the activation is -2.39%.

For the molecule `COc1cc(N2CCOCC2)ccc1NC(=O)c1csc(-c2cccnc2)n1`, the activation was 24.8%.

With `O=C(Nc1cc(-c2ccccc2)nn1-c1ccccc1)c1ccc([N+](=O)[O-])cc1`, the activation is -11%.

Regarding `Cn1c(CO)c(-c2ccccc2)c2cc([N+](=O)[O-])ccc21`, the activation was -4.77%.

As for `CCCC(=O)C1CCN(c2ncnc3c2CN(C(=O)c2ccc(-c4ccccc4)cc2)CC3)CC1`, the activation was -12.4%.

`O=C(Nc1ccc(-n2nc(C(F)(F)F)cc2C(F)(F)F)cc1)c1ccncc1F`: the activation is -5.25%.

For `CCCSc1nc(NC2CC2c2ccc(F)c(F)c2)c2nnn(C3CC(OCCO)C(O)C3O)c2n1` (stereo not given), the activation is 16.7%.

For `C[C@@H]1C(=O)O[C@H]2CC34[C@H]5C[C@@H](C(C)(C)C)C36[C@@H](OC(=O)[C@@H]6O)OC4(C(=O)O5)[C@]21O` (stereo not given in full), the activation is -10%.

Regarding `CCOc1ccc(-c2nc(-c3cccc4c3CCC4NCCO)no2)cc1OCC` (stereo not given), the activation is -0.955%.

With `O=C(CCCCC1CCCCC1)N1CCC(c2cnc[nH]2)CC1`, the activation was -1.91%.

On to `CC(C)(C)NCC(O)COc1cccc2c1CCCC2=O` (stereo not given), for which the activation was -7.64%.

In the case of `CNc1cc2[nH]c(=O)n(-c3ccc(NC(=O)NS(=O)(=O)c4ccc(Cl)s4)cc3)c(=O)c2cc1F`, the activation is 8.11%.

Regarding `CC(=O)O[C@]1(C(C)=O)CC[C@H]2[C@@H]3CCC4=CC(=O)CCC4=C3[C@@H](c3ccc(N(C)C)cc3)C[C@@]21C`, the activation was -13.8%.

Regarding `CC(C)(O)c1ccc2c(c1)ncn2-c1cccc(-c2ccccc2C#N)c1`, the activation is -12.4%.

For the molecule `O=C(NCCCN1CCOCC1)c1cnn2c(-c3ccccc3)cc(-c3ccccc3)nc12`, the activation was -6.68%.

`CN1CC2CN(c3ccc4oc5ccccc5c(=O)c4c3)CC2C1` (stereo not given): the activation was 0.955%.

As for `Cc1cc(-n2c(=O)[nH]c(=O)n(C)c2=O)ccc1Oc1ccc(SC(F)(F)F)cc1`, the activation is -10.5%.
